The source made the active and inactive calls.
Legend:
[1] = optical density shifts of acrAB sulA E. coli – strain DRC41, OD650, 48 h, E. coli filamentation inducer project, primary screen (AID 1152); conditions: higher = more signal, called active from +8 up or from −8 down;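 also: E. coli MC1000 strain DRC41 lacking acrAB efflux pump and sulA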
[2] = probe aLefty1 binding on compound microarray – biochemical, small-molecule microarray, 635/667 nm fluorescence, primary screen (AID 1153); conditions: higher = more signal;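 also: score merges spot fluorescence with signal-to-noise ratio from the scanned slide images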
[3] = plasmodial surface anion channel blockers, osmotic lysis – cell-based, P. falciparum Indochina, OD700, 1 h, primary screen (AID 1154); conditions: P. falciparum Indochina infected RBC osmotic lysis, higher = more signal, called active from +8 up or from −8 down
[4] = plasmodial surface anion channel blockers, osmotic lysis – cell-based, P. falciparum Indochina, OD700, 2 h, primary screen (AID 1155);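 also: lysis reports solute entry through the parasite surface anion channel PSAC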; conditions: P. falciparum Indochina infected erythrocytes, higher = more signal, called active from +8 up or from −8 down
[5] = changes in parasitized red cell lysis, either direction – P. falciparum Indochina, OD700, 3 h, PSAC antagonist project, primary screen (AID 1156); conditions: P. falciparum-infected erythrocytes, osmotic lysis, higher = more signal, called active from +8 up or from −8 down
[6] = plasmodial surface anion channel blockers, osmotic lysis – cell-based, P. falciparum Indochina, OD700, 18 h, primary screen (AID 1157); conditions: P. falciparum Indochina infected erythrocytes, osmotic lysis OD700, 18 h; higher = more signal, called active from +8 up or from −8 down
[7] = S6 kinase pathway phospho-S6 level changes – cell-based, A549, cytoblot, luminescence, serum-stimulated, primary screen (AID 1158); conditions: 5 h, higher = more signal;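 also: serum-stimulated A549 lung adenocarcinoma cells; signal is phosphorylated S6 detected by cytoblot immunostaining with HRP secondary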
[8] = target: NADPH oxidase 2 (Homo sapiens) (UniProt P04839); assay: compounds shifting NOX2 Amplex Red fluorescence – cell-based, HEK293-NOX2, PMA-stimulated, NOX inhibitor project, primary screen (AID 1159); conditions: 45 min, higher = more signal, called active from +8 up or from −8 down; also: test concentration not given here
Chain of NADPH oxidase 2 (Homo sapiens) (P04839 whole entry, looked up): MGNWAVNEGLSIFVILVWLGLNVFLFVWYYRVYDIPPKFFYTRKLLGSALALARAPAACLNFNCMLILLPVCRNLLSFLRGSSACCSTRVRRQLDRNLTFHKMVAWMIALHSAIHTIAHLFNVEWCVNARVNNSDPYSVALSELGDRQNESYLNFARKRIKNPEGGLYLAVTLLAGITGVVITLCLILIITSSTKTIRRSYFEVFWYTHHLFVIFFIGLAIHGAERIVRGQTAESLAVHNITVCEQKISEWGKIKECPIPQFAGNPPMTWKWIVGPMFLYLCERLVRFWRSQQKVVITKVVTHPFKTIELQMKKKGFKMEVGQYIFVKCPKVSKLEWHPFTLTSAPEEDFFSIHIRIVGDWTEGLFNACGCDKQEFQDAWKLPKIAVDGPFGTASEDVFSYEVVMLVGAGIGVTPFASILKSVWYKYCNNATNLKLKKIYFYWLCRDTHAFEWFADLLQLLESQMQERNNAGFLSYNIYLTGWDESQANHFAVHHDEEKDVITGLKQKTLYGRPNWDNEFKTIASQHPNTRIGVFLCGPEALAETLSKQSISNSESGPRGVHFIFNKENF

[9] = target: NADPH oxidase 4 (Homo sapiens) (UniProt Q9NPH5); assay: compounds shifting NOX4 Amplex Red fluorescence – cell-based, HEK293-NOX4, tetracycline-induced, NOX inhibitor project, primary screen (AID 1160); conditions: HEK293-NOX4, Amplex Red H2O2 fluorescence, 45 min; higher = more signal, called active from +8 up or from −8 down
Chain of NADPH oxidase 4 (Homo sapiens) (Q9NPH5 whole entry, looked up): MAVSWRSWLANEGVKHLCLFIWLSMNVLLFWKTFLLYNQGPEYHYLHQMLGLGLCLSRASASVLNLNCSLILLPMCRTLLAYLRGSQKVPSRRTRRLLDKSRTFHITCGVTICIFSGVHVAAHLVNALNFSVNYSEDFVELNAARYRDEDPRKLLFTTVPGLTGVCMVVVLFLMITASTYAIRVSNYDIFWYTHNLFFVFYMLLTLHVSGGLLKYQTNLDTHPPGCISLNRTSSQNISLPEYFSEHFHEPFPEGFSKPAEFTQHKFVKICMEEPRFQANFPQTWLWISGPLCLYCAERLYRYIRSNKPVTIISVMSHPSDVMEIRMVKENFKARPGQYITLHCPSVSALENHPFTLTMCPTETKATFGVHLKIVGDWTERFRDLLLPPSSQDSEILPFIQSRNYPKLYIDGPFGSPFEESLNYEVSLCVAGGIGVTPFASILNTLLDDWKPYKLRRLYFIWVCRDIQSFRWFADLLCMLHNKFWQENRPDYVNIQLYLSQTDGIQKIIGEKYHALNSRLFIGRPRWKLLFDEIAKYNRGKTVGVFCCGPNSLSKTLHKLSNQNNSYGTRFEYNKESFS

[10] = target: NADPH oxidase 5 (Homo sapiens) (UniProt Q96PH1); assay: compounds shifting NOX5 Amplex Red fluorescence – cell-based, HEK293-NOX5, NOX inhibitor project, primary screen (AID 1161); conditions: HEK293-NOX5, ionomycin, 45 min, higher = more signal
Chain of NADPH oxidase 5 (Homo sapiens) (Q96PH1 whole entry, looked up): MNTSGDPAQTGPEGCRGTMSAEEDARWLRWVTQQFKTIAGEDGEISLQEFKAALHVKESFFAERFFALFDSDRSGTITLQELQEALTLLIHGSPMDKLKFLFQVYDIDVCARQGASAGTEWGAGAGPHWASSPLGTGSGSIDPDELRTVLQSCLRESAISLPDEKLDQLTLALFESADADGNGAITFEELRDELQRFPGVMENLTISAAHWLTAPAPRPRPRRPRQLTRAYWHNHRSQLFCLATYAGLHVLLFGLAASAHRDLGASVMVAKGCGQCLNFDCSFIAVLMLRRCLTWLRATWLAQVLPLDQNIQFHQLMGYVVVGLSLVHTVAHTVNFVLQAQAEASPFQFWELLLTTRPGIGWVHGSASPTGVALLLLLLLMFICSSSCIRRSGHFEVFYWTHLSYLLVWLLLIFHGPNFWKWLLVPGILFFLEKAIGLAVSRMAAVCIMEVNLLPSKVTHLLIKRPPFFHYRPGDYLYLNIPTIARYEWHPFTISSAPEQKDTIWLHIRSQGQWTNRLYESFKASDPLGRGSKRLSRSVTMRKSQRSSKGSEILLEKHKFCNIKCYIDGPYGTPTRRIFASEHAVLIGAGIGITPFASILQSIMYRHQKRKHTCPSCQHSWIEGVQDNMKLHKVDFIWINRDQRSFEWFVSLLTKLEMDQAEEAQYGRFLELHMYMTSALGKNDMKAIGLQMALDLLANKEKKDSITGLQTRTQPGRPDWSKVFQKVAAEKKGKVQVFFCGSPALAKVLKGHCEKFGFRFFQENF

[11] = compound effects on lung adenocarcinoma cell viability – A549, calcein-AM fluorescence, 48 h, basal, profiling panel (AID 1162); conditions: higher = more signal; also: test concentration not given here
[12] = compound effects on differentiated 3T3-L1 adipocyte viability – cell-based, 3T3-L1 adipocytes, calcein-AM fluorescence, 48 h, basal, profiling panel (AID 1163); conditions: 3T3-L1 adipocytes viability, higher = more signal; also: test concentration not given here
[13] = compound effects on hepatocellular carcinoma cell viability – HepG2, calcein-AM fluorescence, 48 h, basal, profiling panel (AID 1164); conditions: higher = more signal; also: test concentration not given here
[14] = compound effects on multiple myeloma cell viability – MM1S, calcein-AM fluorescence, 48 h, basal, profiling panel (AID 1165); conditions: higher = more signal; also: test concentration not given here
[15] = calcein-AM signal in unstimulated myeloma cells – cell-based, calcein-AM fluorescence, 48 h, PK04 Diversity Set, profiling panel (AID 1166); conditions: RPMI8226 myeloma viability, higher = more signal;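 also: cells grown under basal conditions without added stimulus; test concentration not given here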
[16] = JC-1 mitochondrial signal, unstimulated HepG2 cells – cell-based, JC-1 fluorescence, 24 h, 100 nL compound, profiling panel (AID 1167); conditions: HepG2 mitochondrial potential, higher = more signal; also: test concentration not given here
[17] = JC-1 mitochondrial signal, unstimulated adipocytes – cell-based, JC-1 fluorescence, 3T3-L1 adipocytes, 24 h, 100 nL compound, profiling panel (AID 1168); conditions: JC-1 mitochondrial fluorescence, higher = more signal, called active from +8 up or from −8 down; also: test concentration not given here
[18] = JC-1 mitochondrial signal, unstimulated myeloma cells – cell-based, JC-1 fluorescence, RPMI8226, 24 h, 100 nL compound, profiling panel (AID 1169); conditions: JC-1 mitochondrial potential fluorescence, higher = more signal; also: test concentration not given here
[19] = JC-1 mitochondrial signal, unstimulated MM1S myeloma – cell-based, JC-1 fluorescence, 24 h, 100 nL compound, profiling panel (AID 1170); conditions: MM1S mitochondrial potential, higher = more signal; also: test concentration not given here
[20] = resazurin metabolic signal in A549 cells – cell-based, resazurin fluorescence, 24 h, PK04 Diversity Set, profiling panel (AID 1171); conditions: A549 viability, higher = more signal, called active from +8 up or from −8 down; also: test concentration not given here

| Compound | z-score [1] | composite z-score [2] | z-score [3] | z-score [4] | z-score [5] | z-score [6] | z-score [7] | z-score [8] | z-score [9] | z-score [10] | z-score [11] | z-score [12] | z-score [13] | z-score [14] | z-score [15] | z-score [16] | z-score [17] | z-score [18] | z-score [19] | z-score [20] |
| --- | --- | --- | --- | --- | --- | --- | --- | --- | --- | --- | --- | --- | --- | --- | --- | --- | --- | --- | --- | --- |
| O=C1N(CCS(=O)(=O)c2ccccc2)Cc2ccccc2[C@H]2OC(c3ccc(OCCCO)cc3)=N[C@@]12CCS(=O)(=O)c1ccccc1 | -0.0143 (inactive) | 0.197 | 31.1 (active) | 28.4 (active) | 3.2 (inactive) | 6.48 (inactive) | 0.834 | 0.644 (inactive) | 1.5 (inactive) | 0.357 | 1.02 | 1.46 | 1.19 | 0.222 | 0.117 | 0.0737 | 0.557 (inactive) | -0.81 | -0.848 | 0.908 (inactive) |
| CC(C)C(O)C1C=CC2C(=O)N(c3ccccc3)C(=O)C2N1Nc1ccc(C#N)cc1 (stereo not given) | -0.411 (inactive) | 0.797 | 12 (active) | 1.1 (inactive) | 2.03 (inactive) | 0.875 (inactive) | -1.09 | -1.81 (inactive) | -4.46 (inactive) | -2.83 | -0.777 | -0.289 | -0.114 | -0.0628 | -1.15 | -0.421 | -1.47 (inactive) | -0.775 | -0.44 | -0.796 (inactive) |
| O=C(CS)NCCCCCCNC(=O)[C@H]1C[C@H]2C(=O)N3CCC[C@H]3C(=O)N2[C@H]1c1cccc(OCCO)c1 | -1.17 (inactive) | 0.105 | 5.08 (inactive) | 0.331 (inactive) | -0.645 (inactive) | 0.253 (inactive) | 0.598 | 1.25 (inactive) | 0.799 (inactive) | 0.0469 | -0.464 | -0.966 | -0.0465 | -0.939 | 0.529 | -0.971 | -0.955 (inactive) | -0.127 | -0.285 | 0.388 (inactive) |
| CN(C)CCCNC(=O)[C@@]1(Cc2ccccc2I)c2ccccc2C(=O)N(Cc2ccccc2C(F)(F)F)[C@H]1c1ccc(CO)cc1 | -2.14 (inactive) | -0.0536 | 11.8 (active) | 1.49 (inactive) | -0.231 (inactive) | 0.649 (inactive) | -0.349 | -10 (active) | -4.55 (inactive) | -4.63 | -2.7 | -0.469 | -5.13 | -3.8 | -4.33 | -1.04 | 0.64 (inactive) | -0.98 | -2.43 | -5.93 (inactive) |
| O=C(O)[C@@]1(Cc2ccccc2)N=C(c2ccc(OCCCO)cc2)O[C@H]1c1ccccc1 | 0.922 (inactive) | -0.251 | 3.67 (inactive) | 0.132 (inactive) | -0.466 (inactive) | 0.445 (inactive) | -0.134 | 0.18 (inactive) | 0.864 (inactive) | 1.33 | 0.83 | -0.664 | -0.235 | 0.275 | 0.237 | 0.628 | 1.29 (inactive) | -0.182 | -0.558 | 0.575 (inactive) |
| CCOC(=O)C[C@H]1[C@H](OC(=O)c2ccccc2-c2ccccc2)[C@@H](NC(=O)c2ccc3ccccc3c2)c2cc(OCCCO)ccc2N1C(=O)c1ccc2ccccc2n1 | 0.0514 (inactive) | -0.193 | 4.5 (inactive) | 0.759 (inactive) | -0.62 (inactive) | 0.452 (inactive) | -0.429 | 0.349 (inactive) | 1.08 (inactive) | 0.803 | 0.135 | 0.487 | -0.0645 | -0.957 | -0.442 | 0.732 | 2.16 (inactive) | -0.337 | -0.615 | 0.735 (inactive) |
| O=C1OCCC=C[C@H]2OC34C=CCN(Cc5ccccc5)C(=O)[C@H]3N(CCCCCCO)C(=O)[C@@H]4C12 (stereo not given in full) | 1.12 (inactive) | -0.0831 | 0.944 (inactive) | 0.396 (inactive) | 0.884 (inactive) | 0.43 (inactive) | 1.2 | 1.11 (inactive) | 0.0473 (inactive) | 1.97 | 0.612 | -0.0143 | 0.457 | 1.68 | 0.581 | 0.445 | 0.903 (inactive) | -0.0486 | -0.248 | 1.33 (inactive) |
| COc1ccc(C(=O)Nc2cccc(CN3C(=O)[C@@]4(O[C@@H](CCn5cc(CCO)nn5)[C@H]([Si](C)(C)c5ccc(OC)cc5)[C@H]4C)c4ccccc43)c2)cc1 | -2.23 (inactive) | 0.223 | 13.4 (active) | 2.74 (inactive) | 0.318 (inactive) | 1.26 (inactive) | -0.782 | -3.75 (inactive) | -0.389 (inactive) | 2.37 | -1.31 | -0.599 | -4.58 | -2.88 | -4.33 | 0.254 | 0.285 (inactive) | -0.136 | -2.3 | -4.55 (inactive) |
| C=CCC(OC(C)=O)[C@@H]1[C@@H](N(Cc2ccc(-c3cccc(C(F)(F)F)c3)o2)C(=O)c2ccc(C)cc2)c2cc(OCCCO)ccc2N1C(=O)c1ccc(-c2ccccc2)cc1 (stereo not given in full) | 1.35 (inactive) | -0.0464 | 1.93 (inactive) | 0.705 (inactive) | -0.0802 (inactive) | -0.0352 (inactive) | -0.047 | -3.28 (inactive) | 0.822 (inactive) | 2.25 | 1.18 | 0.345 | 1.65 | 1.02 | 0.657 | 3.89 | -1.29 (inactive) | 0.866 | 0.112 | -0.0211 (inactive) |
| COC(=O)c1ccc(C(O)C2C=CC3C(=O)N(c4ccccc4)C(=O)C3N2Nc2ccc(C#N)cc2)o1 (stereo not given) | -0.855 (inactive) | 0.117 | 6.87 (inactive) | 1.66 (inactive) | 1.36 (inactive) | 0.975 (inactive) | -0.757 | -0.499 (inactive) | -4.57 (inactive) | -2.23 | 0.88 | 0.0728 | 2.04 | -0.182 | -1.52 | 0.822 | -0.559 (inactive) | 0.111 | -0.849 | 0.276 (inactive) |
| CC(=O)C1=CCC(c2ccccc2)N(S(=O)(=O)c2ccc(C)cc2)C1 (stereo not given) | -1.12 (inactive) | 0.157 | 2.75 (inactive) | 1.5 (inactive) | 1.4 (inactive) | 1.07 (inactive) | -0.26 | -0.179 (inactive) | -1.4 (inactive) | 0.0221 | -0.346 | 0.0159 | -0.727 | -0.0171 | -1.08 | -0.602 | -1.35 (inactive) | 0.697 | 0.329 | 0.183 (inactive) |
| O=C1OCCC=C[C@H]2OC34C=CCN(Cc5ccccc5)C(=O)[C@H]3N(CCCO)C(=O)[C@@H]4C12 (stereo not given in full) | 2.94 (inactive) | -0.101 | 0.64 (inactive) | -0.306 (inactive) | 0.739 (inactive) | -0.996 (inactive) | 0.84 | -1.96 (inactive) | -2.93 (inactive) | -3.28 | 0.577 | 1.66 | -1.04 | 0.0832 | -0.0189 | 0.161 | -0.282 (inactive) | 0.798 | -0.559 | 0.233 (inactive) |
| CN1CCC(CCCO)=CC1c1ccc(CN2CCCC2)cc1 (stereo not given) | 0.112 (inactive) | 0.663 | -0.274 (inactive) | -0.201 (inactive) | -0.0797 (inactive) | -0.111 (inactive) | -0.494 | -3.22 (inactive) | -0.765 (inactive) | -0.482 | -0.701 | 0.143 | -0.86 | -0.52 | 0.559 | 0.217 | -0.0668 (inactive) | -0.714 | 0.00742 | 0.819 (inactive) |
| Cc1ccc([C@H]2C(C(=O)O)=C[C@@H](C)N2S(=O)(=O)c2ccc(C)cc2)cc1 | -0.832 (inactive) | -0.149 | 1 (inactive) | 0.587 (inactive) | 0.018 (inactive) | 0.39 (inactive) | -0.848 | 0.534 (inactive) | 0.259 (inactive) | 0.101 | -0.464 | 0.644 | -0.173 | -1.35 | -0.808 | -1.15 | -0.642 (inactive) | -0.187 | 0.249 | -0.16 (inactive) |
| O=C(NCc1ccccc1)[C@]1(CCS(=O)(=O)c2ccccc2)N=C(c2ccc(OCCCO)cc2)O[C@@H]1c1ccccc1 | 0.673 (inactive) | -0.345 | 24 (active) | 6.86 (inactive) | 1.85 (inactive) | 1.45 (inactive) | -0.402 | 0.0459 (inactive) | 0.902 (inactive) | 0.242 | -0.649 | 0.0335 | -0.708 | -0.478 | -0.651 | 1.24 | 0.499 (inactive) | -0.762 | -1.75 | -0.704 (inactive) |

— PubChem BioAssay
